Inconclusive results are not listed. Activity calls are given as the source filed them. The call rests on the fitted dose curve; in most records, active means well fitted curve in the direction sought with a large enough effect; inconclusive means small, poorly fitted or top-dose-only effect, or another doubt; inactive means no such curve, though single readings can be large; an effect the other way counts as inactive or inconclusive. Where a SMILES comes first, the peptide text is derived from it. The star is where a group is joined. AFC = O=c1cc(C(F)(F)F)c2ccc(N*)cc2o1
What was measured:
HaCat = test: Cytotoxic Profiling of Annotated Libraries Using Quantitative High-Throughput Screening (AID 1296008); details: Five cell lines viability, CellTiter-Glo ATP luminescence, 48-72 h; max response: stronger effect = lower value; further: nearly all actives have a fitted effect of over 60% in size
Summary of the method: (§1)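 Cytotoxicity was measured as CellTiter-Glo ATP luminescence, read after 10 min at room temperature. Compound treatment of the cells lasted 48 or 72 hr at 37 degrees Celsius in a qHTS format.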

KB-3-1 = test: as above; details: Five cell lines viability, CellTiter-Glo ATP luminescence, 48-72 h; max response: stronger effect = lower value
Summary of the method: as §1

NIH3T3 = test: as above; details: Five cell lines viability, CellTiter-Glo ATP luminescence, 48-72 h; max response: stronger effect = lower value
Summary of the method: as §1

C33A = test: Primary qHTS to identify gynecologic anti-cancer compounds using libraries of approved drugs and bioactive compounds (AID 1345084); details: Gynecologic cancer cell panel viability, ATPlite luminescence, 48 h; series mostly up to 57.5 µM; further: nearly all actives have a fitted effect of over 55% in size
Summary of the method: (§2)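 Cytotoxicity screen measuring ATP content by luciferase luminescence. Each compound is applied at five concentrations for 48 h at 37 C with 5% CO2.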

CAOV3 = test: as above; details: Gynecologic cancer cell panel viability, ATPlite luminescence, 48 h; series mostly up to 57.5 µM
Summary of the method: as §2

CASKI = test: as above; details: Gynecologic cancer cell panel viability, ATPlite luminescence, 48 h; series mostly up to 57.5 µM
Summary of the method: as §2

Es-2 = test: as above; details: Gynecologic cancer cell panel viability, ATPlite luminescence, 48 h; series mostly up to 57.5 µM
Summary of the method: as §2

HeLa = test: as above; details: Gynecologic cancer cell panel viability, ATPlite luminescence, 48 h; series mostly up to 57.5 µM
Summary of the method: as §2

Hek293T = test: as above; details: Gynecologic cancer cell panel viability, ATPlite luminescence, 48 h, control line for the selectivity index; series mostly up to 57.5 µM
Summary of the method: as §2

JEG-3 = test: as above; details: Gynecologic cancer cell panel viability, ATPlite luminescence, 48 h; series mostly up to 57.5 µM
Summary of the method: as §2

OV90 = test: as above; details: Gynecologic cancer cell panel viability, ATPlite luminescence, 48 h; series mostly up to 57.5 µM
Summary of the method: as §2
On the % scale 0 is the no-effect control and ±100 the full control effect; potency means the concentration at half of the fitted maximal effect.

CC(=O)N[C@@H](Cc1c[nH]c2ccccc12)C(=O)N[C@@H](CCC(=O)O)C(=O)N[C@@H](Cc1cnc[nH]1)C(=O)N[C@@H](CC(=O)O)C(=O)Nc1ccc2c(C(F)(F)F)cc(=O)oc2c1 (Ac-WEHD-{AFC})
inactive: max response (HaCat) -11.3% | outcome (KB-3-1) | max response (NIH3T3) 0.286% | Potency (C33A) | Potency (CAOV3) | Potency (CASKI) | Potency (Es-2) | Potency (HeLa) | Potency (Hek293T) | Potency (JEG-3) | Potency (OV90)

CC1=CC(=O)C2C(C)(C)CCC[C@]2(C)[C@H]1CO (stereo partly drawn)
inactive: max response (HaCat) -11.3% | max response (KB-3-1) 2.57% | max response (NIH3T3) 2% | Potency (C33A) | Potency (CAOV3) | Potency (CASKI) | Potency (Es-2) | Potency (HeLa) | Potency (Hek293T) | Potency (JEG-3) | Potency (OV90)

COc1ccc2cc(C(C)C(=O)Oc3ccc(C(N)=S)cc3)ccc2c1 (stereo not drawn)
inactive: max response (HaCat) 2.17% | max response (KB-3-1) 7.25% | max response (NIH3T3) 3.5% | Potency (C33A) | Potency (CAOV3) | Potency (CASKI) | Potency (Es-2) | Potency (HeLa) | Potency (Hek293T) | Potency (JEG-3) | Potency (OV90)

C[C@@H]1O[C@@H](O[C@@H]2[C@@H](O)[C@H](O[C@H]3[C@H](O[C@H]4CC[C@@]5(C)C(CC[C@]6(C)C5CC=C5[C@@H]7CC(C)(C)CC[C@]7(C(=O)O[C@@H]7O[C@H](CO)[C@@H](O)[C@H](O)[C@H]7O[C@@H]7O[C@@H](C)[C@H](O[C@@H]8O[C@@H](C)[C@H](O)[C@@H](O)[C@H]8O)[C@@H](O)[C@H]7O)CC[C@]56C)[C@@]4(C)CO)O[C@H](C(=O)O)[C@@H](O)[C@@H]3O)O[C@H](CO)[C@H]2O)[C@H](O)[C@H](O)[C@H]1O (stereo partly drawn)
inactive: max response (HaCat) 4.58% | max response (KB-3-1) 5.11% | max response (NIH3T3) 2.85% | activity change, negative = cytotoxicity (C33A) 0.245% [at 6.55 µM] | activity change, negative = cytotoxicity (CAOV3) 5.38% [at 6.55 µM] | activity change, negative = cytotoxicity (CASKI) 3.98% [at 6.55 µM] | activity change, negative = cytotoxicity (Es-2) -0.113% [at 6.55 µM] | activity change, negative = cytotoxicity (HeLa) 1.1% [at 6.55 µM] | activity change, negative = cytotoxicity (Hek293T) 2.2% [at 6.55 µM] | activity change, negative = cytotoxicity (JEG-3) 8.58% [at 6.55 µM] | activity change, negative = cytotoxicity (OV90) 6.41% [at 6.55 µM]

CC[C@H]1OC(=O)[C@](C)(F)C(=O)[C@H](C)[C@@H](O[C@@H]2O[C@H](C)C[C@H](N(C)C)[C@H]2O)[C@](C)(OC)C[C@@H](C)C(=O)[C@@H](C)[C@H]2N(CCCCn3cc(-c4cccc(N)c4)nn3)C(=O)O[C@]12C
inactive: max response (HaCat) -5.51% | max response (KB-3-1) -12.6% | max response (NIH3T3) 1.26% | Potency (C33A) | Potency (CAOV3) | Potency (CASKI) | Potency (Es-2) | Potency (HeLa) | Potency (Hek293T) | Potency (JEG-3) | Potency (OV90)

CCCCc1ccc(C(=O)Nc2cc(-c3ccc(Cl)cc3)nn2-c2ccc(Cl)cc2)cc1
inactive: max response (HaCat) -3.42% | max response (KB-3-1) -4.76% | max response (NIH3T3) -1.01% | Potency (C33A) | Potency (CAOV3) | Potency (CASKI) | Potency (Es-2) | Potency (HeLa) | Potency (Hek293T) | Potency (JEG-3) | Potency (OV90)

CC(=O)O[C@@H](CO[C@@H]1O[C@H](CO)[C@H](O)[C@H](O)[C@H]1O)[C@]1(C)C=C2CC[C@@H]3C(C)(C)[C@@H](O)CC[C@@]3(C)[C@@H]2CC1
inactive: max response (HaCat) 2.2% | max response (KB-3-1) 2.92% | max response (NIH3T3) 4.41% | Potency (C33A) | Potency (CAOV3) | Potency (CASKI) | Potency (Es-2) | Potency (HeLa) | Potency (Hek293T) | Potency (JEG-3) | Potency (OV90)

COc1cc(C(=O)OC[C@@]2(O)CO[C@@H](O[C@H]3[C@H](Oc4ccc(C(=O)O)cc4OC)O[C@H](CO)[C@@H](O)[C@@H]3O)[C@@H]2O)ccc1O
inactive: max response (HaCat) 1.78% | outcome (KB-3-1) | max response (NIH3T3) 3.57% | Potency (C33A) | Potency (CAOV3) | Potency (CASKI) | Potency (Es-2) | Potency (HeLa) | Potency (Hek293T) | Potency (JEG-3) | Potency (OV90)

CC[C@H](NC(=O)[C@H](CS(=O)(=O)CC1CC1)N[C@@H](c1ccc(F)cc1)C(F)(F)F)C(=O)C(=O)NC1CC1
inactive: max response (HaCat) -1.21% | max response (KB-3-1) 3.82% | max response (NIH3T3) -16% | Potency (C33A) | Potency (CAOV3) | Potency (CASKI) | Potency (Es-2) | Potency (HeLa) | Potency (Hek293T) | Potency (JEG-3) | Potency (OV90)

CO[C@H]1O[C@@H]2O[C@]3(C)CC[C@H]4[C@H](C)CC[C@@H]([C@H]1C)[C@@]24OO3
inactive: max response (HaCat) -0.0315% | outcome (KB-3-1) | max response (NIH3T3) 4.96% | Potency (C33A) | Potency (CAOV3) | Potency (CASKI) | Potency (Es-2) | Potency (HeLa) | Potency (Hek293T) | Potency (JEG-3) | Potency (OV90)

Nc1ncnc2c1nc(N)n2[C@@H]1O[C@H](CO)[C@@H](O)[C@H]1O
active: Potency (HaCat) 0.58 µM | Potency (KB-3-1) 4.61 µM | Potency (NIH3T3) 4.11 µM | Potency (C33A) 3.55 µM | Potency (CAOV3) 1.26 µM | Potency (CASKI) 3.16 µM | Potency (Es-2) 3.16 µM | Potency (HeLa) 5.01 µM | Potency (Hek293T) 7.94 µM | Potency (JEG-3) 15.8 µM | Potency (OV90) 3.55 µM

C/C=C1\[C@H](O[C@@H]2O[C@H](CO)[C@@H](O)[C@H](O)[C@H]2O)OC=C(C(=O)OC)[C@H]1CC(=O)OC[C@H]1O[C@@H](OCCc2ccc(O)cc2)[C@H](O)[C@@H](O)[C@@H]1O
inactive: max response (HaCat) -4.08% | max response (KB-3-1) 1.44% | max response (NIH3T3) -11.8% | Potency (C33A) | Potency (CAOV3) | Potency (CASKI) | Potency (Es-2) | Potency (HeLa) | Potency (Hek293T) | Potency (JEG-3) | Potency (OV90)

CC1(C=O)CC[C@]2(C(=O)O[C@@H]3O[C@H](CO)[C@@H](O)[C@H](O)[C@H]3O)CC[C@]3(C)C(=CCC4[C@@]5(C)C[C@H](O)[C@H](O[C@@H]6OC[C@@H](O)[C@H](O)[C@H]6O)[C@@](C)(CO)C5CC[C@]43C)C2C1 (stereo partly drawn)
inactive: max response (HaCat) -0.307% | outcome (KB-3-1) | max response (NIH3T3) -1.18% | activity change, negative = cytotoxicity (C33A) -2.32% [at 11.6 µM] | activity change, negative = cytotoxicity (CAOV3) -2.27% [at 11.6 µM] | activity change, negative = cytotoxicity (CASKI) 0.835% [at 11.6 µM] | activity change, negative = cytotoxicity (Es-2) -7.22% [at 11.6 µM] | activity change, negative = cytotoxicity (HeLa) -5.1% [at 11.6 µM] | activity change, negative = cytotoxicity (Hek293T) -2.72% [at 11.6 µM] | activity change, negative = cytotoxicity (JEG-3) 12.1% [at 11.6 µM] | activity change, negative = cytotoxicity (OV90) 9.96% [at 11.6 µM]

Source: PubChem BioAssay (NCATS)
